# In PubChem BioAssay:
# Several values for one entry are separate records, joined by “and”; a condition that tells them apart may be missing. Equal entries are not always repeated. Activity calls are given as the source filed them.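 How the source made its calls, unless noted: active means compounds whose cell count with miR-34 switched on is under 0.7 times the count with it off; inactive means the rest.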
# Key:
# [1] = stimulators of nuclear beta-catenin in C2C12, primary screen, imaging, WNT3A-conditioned medium, mouse C2C12, NPC library (AID 1117326; in the data active means nuclear beta-catenin stimulation mostly above about 4.2%, no sharp cut-off; inactive means mostly below about 10%); details: stronger effect = higher value
# [2] = stimulators of insulin release from INS-1E, primary screen, cell-based, 5 mM glucose, NPC library (AID 1117329;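 active means compound raises insulin release from rat beta cells at 5 mM glucose, no numeric limit stated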); details: rat INS-1E insulin secretion, at 10 µM, stronger effect = higher value
# [3] = growth inhibition of GSK3B-pretreated HCT116 cells – cell-based, CellTiter-Glo, 0.2 to 20 µM (AID 1117336;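 active means compounds lowering colon cancer cell viability after pretreatment blocking the GSK3B kinase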); details: HCT116 viability after GSK3B inhibitor, at 20 µM, stronger effect = higher value
# [4] = inhibition of endothelial tube formation, primary screen, imaging, VEGF stimulated, CD31 staining, tube area, NPC library (AID 1117340;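 active means compound that reduces growth-factor-driven endothelial tube area in a mixed cell culture, no cutoff stated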); details: VEGF-stimulated ADSC/ECFC co-culture, at 10 µM, stronger effect = higher value
# [5] = glucagon-like peptide 1 release enhancers, primary assay, NCI-H716 cell line, NPC library (AID 1117341;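 active means compound raises GLP1 secretion from the human gut endocrine cells, with no numeric limit stated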); details: NCI-H716 cells, at 10 µM, stronger effect = higher value
# [6] = HCT116 colon cancer cell growth inhibition, primary screen, CellTiter-Glo luminescence, NPC library (AID 1117342;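 active means compounds that lower survival of HCT116 colon cancer cells in the luminescence readout, no numeric limit stated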); details: at 20 µM (top of the series)
# [7] = CellTiter-Glo luminescent readout of SW480 viability loss, NPC library primary (AID 1117343;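 active means compounds that lower viability of the colon cancer cells in the luminescence readout, with no numeric limit stated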); details: CellTiter-Glo luminescence; at 20 µM (top of the series) unless noted
# [8] = decreased DLD-1 cellular survival, CellTiter-Glo luminescent readout, NPC compound collection, primary HTS (AID 1117346;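 active means compounds that lower survival of DLD-1 colon cancer cells in the luminescence readout, no cutoff given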); details: DLD-1 viability, CellTiter-Glo luminescence; at 20 µM (top of the series)
# [9] = differential killing of epithelial or mesenchymal cells, primary screen, imaging, PC-3E GFP, TEM4-18 mCherry, co-culture (AID 1345086;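 active means compounds killing one labelled cell type while sparing the other, by normalised counts and ratio limits, not self-fluorescent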;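 on all read-outs here: cells exposed to compound for 72 h before imaging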;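 on red/green cell ratio (normalised): normalised mesenchymal count divided by normalised epithelial count so high means epithelial killing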); details: imaging cell counts, at 1 µM; for red/green cell ratio (normalised): actives lie on both sides, counts scaled to control wells, 1 = unselective
# [10] = sensitizers of A549 cells to miR-34 induction, primary screen, imaging, A549 dox-inducible miR-34, nuclei and caspase counts (AID 1347080); details: A549 miR-34 inducible, Hoechst nuclei count, 48 h
# [11] = survival rescue of mitochondrial mutant cells in low glucose, primary screen, MELAS cybrids, Rieske KO mouse fibroblasts, CellTiter-Glo (AID 1508586;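 active means mean z-score across replicates of 1.96 or higher in either the MELAS or the Rieske mutant cell line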;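 further: z relative to plate mean and SD of compound and empty wells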)
# [12] = biological target: NAD(+) hydrolase SARM1 (Homo sapiens) (UniProt Q6SZW1); experiment: SARM1 TIR NADase inhibitors, cell lysate, NAD-Glo luminescence (AID 1508614;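 active means compound whose remaining NAD level is above about 45 nM, limit read from the data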); details: SAM-TIR HEK293T lysate NADase, at 1 µM, stronger effect = higher value
# [13] = LFS_MB_P medulloblastoma growth inhibition, cell-based, chromothripsis tumors, cisplatin or BGB combos (AID 1671449; in the data active means inhibition above about 80%;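 further: cells exposed for 96 hours; 0% = vehicle DMSO and 100% = killing by high DMSO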); details: LFS_MB_P medulloblastoma cells
# [14] = HDN33 neuroblastoma growth inhibition, cell-based, chromothripsis tumors, cisplatin or BGB combos (AID 1671450; in the data active means inhibition above about 80%;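 further: cells exposed to compound for four days; 0% = vehicle DMSO and 100% = cell killing by high DMSO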); details: HDN33 neuroblastoma cells, stronger effect = higher value
# [15] = ICB984 medulloblastoma cell growth inhibition, synergistic combos for chromothripsis tumors, cisplatin or BGB combos (AID 1671451; call rule not given here;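 further: cells exposed for 96 hours before readout; 0% = vehicle DMSO and 100% = killing by high DMSO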); details: ICB984 medulloblastoma cells, drug combinations, stronger effect = higher value
# [16] = HTB85 osteosarcoma cell growth inhibition, synergistic combos for chromothripsis tumors, BGB or cisplatin IC20 combos (AID 1671453; in the data active means inhibition above about 80%;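 further: cells exposed for 96 hours before readout; 0% = vehicle DMSO and 100% = high DMSO killing control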); details: HTB85 osteosarcoma cells, drug combinations, stronger effect = higher value
# [17] = MDA-MB-436 breast carcinoma cell growth inhibition, synergistic combos for chromothripsis tumors, BGB or cisplatin combos (AID 1671458; call rule not given here;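 further: cells exposed for 96 hours; 0% = vehicle DMSO and 100% = killing by high DMSO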); details: MDA-MB-436 breast carcinoma growth inhibition, drug combinations, stronger effect = higher value
# [18] = liver-stage malaria parasite growth inhibition, primary screen, cell-based, HepG2, luciferase luminescence, HepG2 viability (AID 624349; in the data active means parasite load remaining mostly below about 12%, no sharp cut-off; inactive means mostly above about 10%;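 further: 100% = mean of DMSO negative control wells on the same plate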); details: P. berghei liver stage in HepG2, luciferase luminescence, concentration not given here; parasite load remaining: stronger effect = lower value; viability: measured here: HepG2 viability without parasites
# [19] = hESC survival regulators, cell-based (AID 493140; call rule not given here;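 further: cells exposed to compounds for four days before counting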); details: human embryonic stem cell survival screen; stronger effect = higher value
# [20] = measured here: epithelial PC-3E GFP cell survival
# [21] = measured here: mesenchymal TEM4-18 mCherry cell survival
# [22] = stronger effect = lower value, cell number ratio, induced over uninduced
# [23] = measured here: relative caspase fold change +Dox/-Dox
# [24] = measured here: total cells with miR-34 induction, stronger effect = lower value
# [25] = measured here: total cells without miR-34 induction
# [26] = MELAS cybrid survival, CellTiter-Glo 48 h, stronger effect = higher value
# [27] = Rieske KO mouse fibroblast survival, CellTiter-Glo 72 h
# Sequence of NAD(+) hydrolase SARM1 (Homo sapiens) (Q6SZW1 whole entry, looked up): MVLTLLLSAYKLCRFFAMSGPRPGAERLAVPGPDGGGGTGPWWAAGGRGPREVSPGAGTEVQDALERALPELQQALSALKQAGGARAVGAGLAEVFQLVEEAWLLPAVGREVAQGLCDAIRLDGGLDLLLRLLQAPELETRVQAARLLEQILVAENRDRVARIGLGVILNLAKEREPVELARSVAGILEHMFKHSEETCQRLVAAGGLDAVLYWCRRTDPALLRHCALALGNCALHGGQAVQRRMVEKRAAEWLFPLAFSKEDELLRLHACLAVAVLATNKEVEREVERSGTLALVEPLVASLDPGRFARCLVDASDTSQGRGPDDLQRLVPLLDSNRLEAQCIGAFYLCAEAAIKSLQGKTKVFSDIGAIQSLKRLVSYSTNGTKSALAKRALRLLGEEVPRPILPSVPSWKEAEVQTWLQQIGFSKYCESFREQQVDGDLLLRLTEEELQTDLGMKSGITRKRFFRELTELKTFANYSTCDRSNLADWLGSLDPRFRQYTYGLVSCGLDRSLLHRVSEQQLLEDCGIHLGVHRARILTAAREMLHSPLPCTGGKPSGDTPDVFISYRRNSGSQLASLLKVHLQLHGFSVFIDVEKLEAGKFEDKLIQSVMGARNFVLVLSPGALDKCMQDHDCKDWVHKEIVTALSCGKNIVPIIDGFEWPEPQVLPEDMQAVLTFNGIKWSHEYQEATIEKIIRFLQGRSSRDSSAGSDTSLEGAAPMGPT
compound,measurement,setting,value
O=c1cc[nH]c(=O)[nH]1,nuclear beta-catenin stimulation,[1]; at 10 µM,2.3% (inactive)
same,nuclear beta-catenin stimulation,"[1]; stimulation, at 2 µM",0.3%
same,insulin secretion stimulation,[2],0% (inactive)
same,viability decrease,[3],0.75% (inactive)
same,tube area decrease,[4],-14.5% (inactive)
same,GLP1 secretion stimulation,[5],-2.6% (inactive)
same,inhibition of viability,[6],1% (inactive)
same,viability decrease (inhibition),[7],8% (inactive)
same,viability decrease (inhibition),[8],3.55% (inactive)
same,red/green cell ratio (normalised),[9],1.11 (inactive)
same,normalised cell number,[9]; [20],1.05
same,normalised cell number,[9]; [21],1.16
same,fold change,[10]; [22],0.956 (inactive) and 0.943 (inactive)
same,fold change,[10]; [23],0.736 and 0.726
same,cell count,[10]; [24],8740 and 8670
same,cell count,[10]; [25],9140 and 9190
same,z-score,[11]; [26],-0.276 (inactive)
same,z-score,[11]; [27],-0.187
same,remaining NAD,[12],10 nM (inactive)
same,inhibition,"[13]; at 0.5 µM, stronger effect = higher value",-22.6% (inactive)
same,inhibition,"[13]; measured here: combination with BGB IC20, at 0.005 µM",-16.6%
same,inhibition,"[13]; measured here: combination with BGB IC40, at 0.005 µM",-38.5%
same,inhibition,"[13]; measured here: combination with BGB IC40, at 0.05 µM",-9.29%
same,inhibition,"[13]; measured here: combination with cisplatin, at 0.5 µM, stronger effect = higher value",-28.9%
same,inhibition,"[13]; measured here: combination with cisplatin, at 5 µM, stronger effect = higher value",-19.9%
same,inhibition,"[14]; BGB combo, at 5 µM",-47.9%
same,inhibition,[14]; at 0.5 µM,-41.6% (inactive)
same,inhibition,"[14]; cisplatin combo, at 5 µM",-56.4%
same,inhibition,"[14]; measured here: with BGB IC20 combination, at 0.5 µM",-36.5%
same,inhibition,"[14]; measured here: with cisplatin IC20 combination, at 0.5 µM",-23.5%
same,inhibition,"[14]; single agent, at 5 µM",-52%
same,inhibition,"[15]; BGB IC20 combo, at 0.005 µM",-14.6%
same,inhibition,"[15]; BGB IC40 combo, at 0.005 µM",-47.1%
same,inhibition,"[15]; BGB IC40 combo, at 0.05 µM",-28.5%
same,inhibition,[15]; at 0.5 µM,-27% (inactive)
same,inhibition,"[15]; cisplatin combo, at 0.05 µM",-28.5%
same,inhibition,"[15]; cisplatin combo, at 0.5 µM",-48.6%
same,inhibition,"[15]; cisplatin combo, at 5 µM",-27.5%
same,inhibition,"[15]; measured here: 5 uM single agent, at 5 µM",-5.8%
same,inhibition,[16]; at 0.5 µM,-37.5% (inactive)
same,inhibition,"[16]; measured here: with BGB IC20, at 0.5 µM",-69.8%
same,inhibition,"[16]; measured here: with BGB IC20, at 5 µM",-35.2%
same,inhibition,"[16]; measured here: with cisplatin IC20, at 0.5 µM",-26.2%
same,inhibition,"[16]; measured here: with cisplatin IC20, at 5 µM",-33.2%
same,inhibition,"[16]; single agent, at 5 µM",-19.7%
same,inhibition,[17]; at 0.5 µM,-27.5% (inactive)
same,inhibition,"[17]; measured here: BGB combination, at 0.5 µM",-30.5%
same,inhibition,"[17]; measured here: BGB combination, at 5 µM",-26.1%
same,inhibition,"[17]; measured here: cisplatin combination, at 0.5 µM",-40.8%
same,inhibition,"[17]; measured here: cisplatin combination, at 5 µM",-24%
O=C(Oc1cccc2cccnc12)c1ccccc1,parasite load remaining,[18],41.2% (inactive)
same,viability,[18],102%
same,nuclear beta-catenin stimulation,[1]; at 10 µM,19.8% (inactive)
same,nuclear beta-catenin stimulation,"[1]; stimulation, at 2 µM",0.5%
same,insulin secretion stimulation,[2],-2.2% (inactive)
same,viability decrease,[3],23.6% (inactive)
same,tube area decrease,[4],-21.4% (inactive)
same,GLP1 secretion stimulation,[5],0.9% (inactive)
same,inhibition of viability,[6],27.1% (inactive)
same,viability decrease (inhibition),[7],22.8% [at 2 µM] (inactive)
same,viability decrease (inhibition),[8],-5.55% (inactive)
same,red/green cell ratio (normalised),[9],1 (inactive)
same,normalised cell number,[9]; [20],1.14
same,normalised cell number,[9]; [21],1.13
same,fold change,[10]; [22],0.805 (inactive)
same,fold change,[10]; [23],5.26
same,cell count,[10]; [24],10400
same,cell count,[10]; [25],12900
same,z-score,[11]; [26],0.276 (inactive)
same,z-score,[11]; [27],0.498
same,remaining NAD,[12],10 nM (inactive)
CCCCOC(=O)c1ccc(O)cc1,survival,[19],2.33 (inactive)
same,parasite load remaining,[18],105% (inactive) and 43.2% (inactive)
same,viability,[18],94.2% and 99.8%
same,nuclear beta-catenin stimulation,[1]; at 10 µM,1.7% (inactive)
same,nuclear beta-catenin stimulation,"[1]; stimulation, at 2 µM",1.9%
same,insulin secretion stimulation,[2],4.6% (inactive)
same,viability decrease,[3],-64.4% (inactive)
same,tube area decrease,[4],17% (inactive)
same,GLP1 secretion stimulation,[5],-6.3% (inactive)
same,inhibition of viability,[6],15% (inactive)
same,viability decrease (inhibition),[7],67.9% (active)
same,viability decrease (inhibition),[8],9.6% (inactive)
same,red/green cell ratio (normalised),[9],1.09 (inactive)
same,normalised cell number,[9]; [20],1.43
same,normalised cell number,[9]; [21],1.56
same,fold change,[10]; [22],0.899 (inactive) and 0.857 (inactive)
same,fold change,[10]; [23],1.34 and 7.37
same,cell count,[10]; [24],8710 and 10100
same,cell count,[10]; [25],9690 and 11800
same,z-score,[11]; [26],0.705 (inactive)
same,z-score,[11]; [27],-0.347
same,remaining NAD,[12],10 nM (inactive)
